The panel holds about 83,000 compounds, 20% with a hit somewhere; the sample as a whole holds those more often.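 Each cell line was grown in a 96-well plate and treated with one concentration of compound for 48 hours. Values below 10 were considered active.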 Unmarked numbers belong to inactive results.

In this test the test system is SK-MEL-28 melanoma. The experiment in a line: NCI-60 one-dose screen, 48 h (100 = growth as untreated, 0 = no growth, -100 = all killed). Particulars: 10 µM unless noted.
Consider `Cc1cc(Br)ccc1-n1cc(C#N)c(N)c1C(=O)c1ccc(Br)cc1`, for which the growth was 102%.
As for `CCCCCCN1C=C/C(=C\C(=O)n2ccc3ccccc32)c2ccccc21`, the growth was 101%.
The figure for `Cc1ccc(CSC2=C(Cl)CN(c3ccc(Cl)cc3)C2=O)cc1` is 104%.
The result for `Clc1ccc(CSc2nnc(-c3ccc(Cl)cc3)n2-c2ccccc2)cc1` reads 98.8%; that for `NS(=O)(=O)c1ccc(CCn2c(-c3ccc(C(=O)O)cc3)nc(-c3ccccc3)c2-c2ccccc2)cc1`, 102%.
The result for `CC(=C(c1ccc(OCCCN(C)C)cc1)c1ccc(OCCCN(C)C)cc1)c1ccc(Cl)cc1` reads 99.2%; that for `CC[C@]12CC(C(=O)OC)=C3Nc4ccccc4[C@@]34CCN(C14)[C@@H]1c3cc4c(cc3O[C@@H]1[C@H]2O)NC1=C(C(=O)OC)C[C@@]2(CC)C3N(CC[C@@]143)C[C@H]1O[C@H]12` (some centres not stated), 20.7%.
Take `CN1CCC[C@]2(C)[C@H]3CC[C@@H]4[C@@H]5[C@H]6OC[C@@]5(CCC6(C)C)CC[C@@]4(C)[C@]3(C)CC[C@H]2C1(C)C`: the growth was 96.2%.
The figure for `O=S(=O)(Oc1ccc(-c2cn3ccoc3n2)cc1)c1cccc(C(F)(F)F)c1` is 106%; for `CC(Nc1c(C#N)cnc2ccc(-c3cncc(-c4n[nH]c(=O)o4)c3)cc12)c1ccccc1` (configuration not stated) it is 11.2%; for `C#CCN(C)CCCOc1ccc(NC(=O)CCCCCCCCC(=O)NO)cc1Cl` it is 77%.
`CCCc1cc2cc(-n3nc(CC)c4c3CC(C)(C)CC4=O)cc(NC3CCC(O)CC3)c2c(=O)[nH]1` (configuration not stated): the growth is 40.8%.
